# Measured values: paper PMC10812921, “Transcriptional Coactivator BOB1 (OBF1, OCA-B) Modulates the Specificity of DNA Recognition by the POU-Domain Factors OCT1 and OCT2 in a Monomeric Configuration”
# How the values were obtained:
# POU1 (OCT1 POU domain) = POU1 (OCT1 POU domain) (human, UniProt P14859 260-458); assay: EMSA-SELEX-seq; no BOB1; 20 mM Tris-HCl pH 7.6, 140 mM NaCl, 10% glycerol, 0.5 mM EDTA, 0.05% Triton X-100, 0.1 mg/mL BSA, 0.1 mg/mL poly(dI-dC), 5 mM DTT, room temperature, 20 min; high values mean tight binding; settings: protein: recombinant; dsDNA, one strand shown
# POU1 (OCT1 POU domain), sequence (P14859 260-458): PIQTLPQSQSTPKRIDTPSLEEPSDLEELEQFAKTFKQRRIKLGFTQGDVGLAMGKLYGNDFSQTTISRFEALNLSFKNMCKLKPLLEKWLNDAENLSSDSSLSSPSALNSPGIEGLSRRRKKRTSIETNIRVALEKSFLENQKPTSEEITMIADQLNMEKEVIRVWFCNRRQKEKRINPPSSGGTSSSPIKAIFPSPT
# Method in brief: (§1)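 With or without 28 ng coactivator protein, 30 ng of tagged POU-domain protein was combined with 300 ng of a PCR-amplified double-stranded random 35-nt library in 20 μL Tris–HCl pH 7.6 binding buffer for 20 min at RT. The protein came from E. coli BL21 and had been purified under denaturing conditions and renatured. Four rounds of cutting complex bands from native 6% PAGE, elution and PCR amplification preceded Illumina sequencing. The binding preference figure is the percentage of sequenced 8-mers matching a motif pattern.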
# POU2 (OCT2 POU domain) = molecular target: T1, POU2 (OCT2 POU domain) (human, UniProt P09086 175-386); assay: as above; settings: protein: recombinant; dsDNA, one strand shown
# T1 sequence: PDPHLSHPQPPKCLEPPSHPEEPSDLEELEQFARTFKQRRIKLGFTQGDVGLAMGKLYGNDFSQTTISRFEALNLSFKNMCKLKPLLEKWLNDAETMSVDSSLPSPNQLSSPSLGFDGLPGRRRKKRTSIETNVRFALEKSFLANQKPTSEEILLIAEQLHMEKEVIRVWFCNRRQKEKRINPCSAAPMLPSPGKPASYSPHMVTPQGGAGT
# Method in brief: as §1
# [1] = molecular target: POU1 (OCT1 POU domain);BOB1 (OBF1, OCA-B) (human;human, UniProt P14859;Q16633 260-458;1-256, |); assay: EMSA-SELEX-seq; with BOB1 (ternary complex band); 20 mM Tris-HCl pH 7.6, 140 mM NaCl, 10% glycerol, 0.5 mM EDTA, 0.05% Triton X-100, 0.1 mg/mL BSA, 0.1 mg/mL poly(dI-dC), 5 mM DTT, room temperature, 20 min; high values mean tight binding; settings: protein: recombinant;recombinant; copies: 1;1; dsDNA, one strand shown
# Method in brief: as §1
# [2] = molecular target: T2, POU2 (OCT2 POU domain);BOB1 (OBF1, OCA-B) (human;human, UniProt P09086;Q16633 175-386;1-256, |); assay: as above; settings: protein: recombinant;recombinant; copies: 1;1; dsDNA, one strand shown
# T2 sequence 1: T1 sequence
# T2 sequence 2: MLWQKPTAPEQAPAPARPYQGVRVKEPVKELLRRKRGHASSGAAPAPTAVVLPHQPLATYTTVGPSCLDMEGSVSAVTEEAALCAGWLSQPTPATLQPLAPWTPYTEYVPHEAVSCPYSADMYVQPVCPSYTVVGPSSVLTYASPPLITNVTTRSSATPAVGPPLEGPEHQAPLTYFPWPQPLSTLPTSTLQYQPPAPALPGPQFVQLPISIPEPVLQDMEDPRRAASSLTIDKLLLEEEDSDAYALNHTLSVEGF
# Method in brief: as §1
Sequence,binding signal (POU1 (OCT1 POU domain)),binding signal (POU2 (OCT2 POU domain)),binding signal [1],binding signal [2]
ACAGGAAT,0.0622 % of ANNNNAAN 8-mers,0.0685 % of ANNNNAAN 8-mers,0.0476 % of ANNNNAAN 8-mers,0.0702 % of ANNNNAAN 8-mers
ATATAAAG,0.0725 % of ANNNNAAN 8-mers,0.088 % of ANNNNAAN 8-mers,0.0597 % of ANNNNAAN 8-mers,0.0603 % of ANNNNAAN 8-mers
ATCGTAAG,0.0343 % of ANNNNAAN 8-mers,0.0449 % of ANNNNAAN 8-mers,0.0379 % of ANNNNAAN 8-mers,0.0388 % of ANNNNAAN 8-mers
ACTGCAAA,0.0416 % of ANNNNAAN 8-mers,0.0397 % of ANNNNAAN 8-mers,0.0535 % of ANNNNAAN 8-mers,0.0264 % of ANNNNAAN 8-mers
AGGGGAAT,0.11 % of ANNNNAAN 8-mers,0.121 % of ANNNNAAN 8-mers,0.089 % of ANNNNAAN 8-mers,0.11 % of ANNNNAAN 8-mers
AATACAAT,0.0797 % of ANNNNAAN 8-mers,0.107 % of ANNNNAAN 8-mers,0.0663 % of ANNNNAAN 8-mers,0.0982 % of ANNNNAAN 8-mers
AATCTAAA,0.107 % of ANNNNAAN 8-mers,0.129 % of ANNNNAAN 8-mers,0.0726 % of ANNNNAAN 8-mers,0.0669 % of ANNNNAAN 8-mers
AGCGAAAC,0.0183 % of ANNNNAAN 8-mers,0.023 % of ANNNNAAN 8-mers,0.0137 % of ANNNNAAN 8-mers,0.0198 % of ANNNNAAN 8-mers
AGAAAAAT,0.0946 % of ANNNNAAN 8-mers,0.0886 % of ANNNNAAN 8-mers,0.0921 % of ANNNNAAN 8-mers,0.09 % of ANNNNAAN 8-mers
ACCTGAAA,0.0183 % of ANNNNAAN 8-mers,0.0247 % of ANNNNAAN 8-mers,0.0215 % of ANNNNAAN 8-mers,0.019 % of ANNNNAAN 8-mers
ACCATAAG,0.0324 % of ANNNNAAN 8-mers,0.0414 % of ANNNNAAN 8-mers,0.0238 % of ANNNNAAN 8-mers,0.0248 % of ANNNNAAN 8-mers
ATGGTAAT,1.27 % of ANNNNAAN 8-mers,1.28 % of ANNNNAAN 8-mers,0.202 % of ANNNNAAN 8-mers,0.219 % of ANNNNAAN 8-mers
ACAGCAAG,0.0156 % of ANNNNAAN 8-mers,0.0155 % of ANNNNAAN 8-mers,0.0164 % of ANNNNAAN 8-mers,0.014 % of ANNNNAAN 8-mers
AACGGAAG,0.0168 % of ANNNNAAN 8-mers,0.0259 % of ANNNNAAN 8-mers,0.0164 % of ANNNNAAN 8-mers,0.0206 % of ANNNNAAN 8-mers
AGTCTAAG,0.0236 % of ANNNNAAN 8-mers,0.0322 % of ANNNNAAN 8-mers,0.0343 % of ANNNNAAN 8-mers,0.0297 % of ANNNNAAN 8-mers
AAGTGAAT,0.105 % of ANNNNAAN 8-mers,0.123 % of ANNNNAAN 8-mers,0.0796 % of ANNNNAAN 8-mers,0.0669 % of ANNNNAAN 8-mers
